# Experimental data reported in PubChem BioAssay.
# Calls of active or inactive are those of the source.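 Rule for the calls, unless noted: active = GFP response above 150% of the DMSO level; inconclusive = fewer than 70 events counted for a yeast strain; inactive = the rest.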
# Test: modulators of MEP2-GFP levels in yeast, confirmation, S. cerevisiae, flow cytometry GFP, cherry picks (AID 2272;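 active = GFP response above 150% of the DMSO control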;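 note: ratio of well signal to plate DMSO mean so 100% equals DMSO level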)
# Conditions: S. cerevisiae MEP2-GFP strain, 3 h, at 10 µM, hits give high values
row,SMILES,GFP response vs DMSO
1,O=C(CCC(F)(F)F)N1CCC(CO)(CCc2ccccc2)CC1,102% (inactive)
2,O=C(Nc1cc(Sc2ccccn2)cc([N+](=O)[O-])c1)c1cccc(F)c1,106% (inactive)
3,CC(=O)Nc1cccc(/C(C)=N/NC(=O)c2ccccc2Cl)c1,100% (inactive)
4,Cc1cc(Br)c2c(c1)/C(=C/C(=O)c1cccs1)C(=O)N2,105% (inactive)
5,N=C1S/C(=C\c2ccco2)C(=O)N1c1nccs1,112% (inactive)
6,Cc1cc(NC(=O)c2cccnc2Cl)ccc1NC(=O)c1cc2ccccc2o1,105% (inactive)
7,COc1ccc2c(/C=C/c3cc[n+](C)cc3)c[nH]c2c1,199% (active)
8,C/C(=N\NC(=O)COc1ccccc1-c1ccccc1)c1ccccn1,96.6% (inactive)
9,CC(=O)c1cc(NC(=O)c2ccc(C)cc2)c(=O)oc1C,104% (inactive)
10,O=C(Cc1ccc(Cl)cc1)NNC(=S)NC(=O)c1cccs1,114% (inactive)
11,COc1ccc(NC(=O)Nc2ccon2)c(OC)c1,99% (inactive)
12,O=S(=O)(c1ccc(Oc2ccc(Br)cc2)cc1)N1CCOCC1,97.5% (inactive)
13,Cc1cccn2c(=O)c(/C=C(\C#N)C(=O)NCc3ccco3)c(N3CCCC(C)C3)nc12 (stereo not given),98.8% (inactive)
14,CCS(=O)(=O)Nc1cccc(C2=NN(S(C)(=O)=O)C(c3ccccc3)C2)c1 (stereo not given),120% (inactive)
15,Cc1ccc(C(C(=O)NC2CCCCC2)N(CCCN2CCOCC2)C(=O)c2snc(C(N)=O)c2N)cc1 (stereo not given),99.5% (inactive)
16,O=C(O)C1CCN(S(=O)(=O)c2ccc(Oc3ccccc3)cc2)CC1,104% (inactive)
17,CCCC(=O)Nc1ccc(C(=O)/C=C/c2ccc(SC)cc2)cc1,102% (inactive)
18,Cc1cccc(CS(=O)(=O)c2ncc(Cl)c(C(=O)NCc3ccc4c(c3)OCO4)n2)c1,102% (inactive)
19,Cc1nnc(NC(=O)c2ccc(S(=O)(=O)N(C)Cc3ccccc3)cc2)o1,102% (inactive)
20,Clc1cnc(N/N=C/c2cccs2)c(Cl)c1,126% (inactive)

row,SMILES,GFP response vs DMSO
1,CC1CCCN(CCCNC(=O)C2CCN(S(=O)(=O)N3CCC4(CC3)OCCO4)CC2)C1 (stereo not given),96.2% (inactive)
2,Clc1ccc(OCCn2cnc3ccccc32)c(Cl)c1,89.9% (inactive)
3,O=C(O)c1ccn2c(C(=O)c3ccccc3)c(-c3ccccc3)cc2c1,94.1% (inactive)
4,CC(=O)Oc1ccc(N2C(=O)C3C4C=CC(CO)(O4)C3C2=O)cc1 (stereo not given),107% (inactive)
5,COc1ccc(/C=C/C(=O)c2ccc(Cl)cc2)c(OC)c1,100% (inactive)
6,O=C(CN1C(=O)c2cccc3cccc(c23)C1=O)N1CCCCCC1,94.7% (inactive)
7,COC(=O)c1ccc(CS(=O)(=O)c2ccc(F)cc2)o1,103% (inactive)
8,O=C(c1cccc(COCC(F)(F)C(F)F)c1)N1CCN(c2ccccc2)CC1,104% (inactive)
9,COc1ccccc1N=Cc1nc(-c2ccccc2)oc1OC(C)=O,101% (inactive)
10,CNC(=O)c1c(O)c2cccc3c2n(c1=O)CC3,97.5% (inactive)
11,O=[N+]([O-])c1cc(S(=O)(=O)C(F)(F)F)ccc1Sc1nc2ccccc2s1,102% (inactive)
12,CN(C)c1ccc(/C=C/c2cc[n+](C)cc2)cc1,215% (active)
13,O=c1oc(/C=C/c2ccc([N+](=O)[O-])s2)nc2ccccc12,267% (active)
14,Cc1ccc(Sc2ncnc3onc(C)c23)cc1,96.8% (inactive)
15,COc1ccc(C(=O)c2no[n+]([O-])c2C(=O)c2ccc(OC)cc2)cc1,94.1% (inactive)
16,CCN(CC)CCCN(Cc1cc2cc3c(cc2[nH]c1=O)OCO3)C(=S)Nc1ccccc1,139% (inactive)
17,COc1ccc(-c2cc(C(F)(F)F)nc(N3CCOCC3)n2)cc1OC,126% (inactive)
18,O=c1/c(=C/c2cccc3ccccc23)sc2ncnn12,116% (inactive)
19,Cc1ccccc1NC(=O)c1ccccc1O,101% (inactive)
20,COc1ccccc1-c1noc(-c2cc(OC)c(OC)c(OC)c2)n1,104% (inactive)

# Test: AGP1-GFP expression modulators, hit retest, confirmation, cell-based, flow cytometry, S. cerevisiae, cherry picks (AID 2273);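 note: median GFP channel fluorescence over the whole cell population gate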
# Conditions: S. cerevisiae AGP1-GFP strain, 3 h, at 10 µM
row,SMILES,"GFP response, % of DMSO"
1,O=C(CCC(F)(F)F)N1CCC(CO)(CCc2ccccc2)CC1,101% (inactive)
2,O=C(Nc1cc(Sc2ccccn2)cc([N+](=O)[O-])c1)c1cccc(F)c1,95.7% (inactive)
3,CC(=O)Nc1cccc(/C(C)=N/NC(=O)c2ccccc2Cl)c1,101% (inactive)
4,Cc1cc(Br)c2c(c1)/C(=C/C(=O)c1cccs1)C(=O)N2,107% (inactive)
5,N=C1S/C(=C\c2ccco2)C(=O)N1c1nccs1,95.7% (inactive)
6,Cc1cc(NC(=O)c2cccnc2Cl)ccc1NC(=O)c1cc2ccccc2o1,98.8% (inactive)
7,COc1ccc2c(/C=C/c3cc[n+](C)cc3)c[nH]c2c1,100% (inactive)
8,C/C(=N\NC(=O)COc1ccccc1-c1ccccc1)c1ccccn1,94.5% (inactive)
9,CC(=O)c1cc(NC(=O)c2ccc(C)cc2)c(=O)oc1C,94.3% (inactive)
10,O=C(Cc1ccc(Cl)cc1)NNC(=S)NC(=O)c1cccs1,102% (inactive)
11,COc1ccc(NC(=O)Nc2ccon2)c(OC)c1,106% (inactive)
12,O=S(=O)(c1ccc(Oc2ccc(Br)cc2)cc1)N1CCOCC1,90.1% (inactive)
13,Cc1cccn2c(=O)c(/C=C(\C#N)C(=O)NCc3ccco3)c(N3CCCC(C)C3)nc12 (stereo not given),101% (inactive)
14,CCS(=O)(=O)Nc1cccc(C2=NN(S(C)(=O)=O)C(c3ccccc3)C2)c1 (stereo not given),112% (inactive)
15,Cc1ccc(C(C(=O)NC2CCCCC2)N(CCCN2CCOCC2)C(=O)c2snc(C(N)=O)c2N)cc1 (stereo not given),104% (inactive)
16,O=C(O)C1CCN(S(=O)(=O)c2ccc(Oc3ccccc3)cc2)CC1,96.7% (inactive)
17,CCCC(=O)Nc1ccc(C(=O)/C=C/c2ccc(SC)cc2)cc1,97.2% (inactive)
18,Cc1cccc(CS(=O)(=O)c2ncc(Cl)c(C(=O)NCc3ccc4c(c3)OCO4)n2)c1,98.7% (inactive)
19,Cc1nnc(NC(=O)c2ccc(S(=O)(=O)N(C)Cc3ccccc3)cc2)o1,91.2% (inactive)
20,Clc1cnc(N/N=C/c2cccs2)c(Cl)c1,98.2% (inactive)

row,SMILES,"GFP response, % of DMSO"
1,CC1CCCN(CCCNC(=O)C2CCN(S(=O)(=O)N3CCC4(CC3)OCCO4)CC2)C1 (stereo not given),98.9% (inactive)
2,Clc1ccc(OCCn2cnc3ccccc32)c(Cl)c1,92.7% (inactive)
3,O=C(O)c1ccn2c(C(=O)c3ccccc3)c(-c3ccccc3)cc2c1,88.2% (inactive)
4,CC(=O)Oc1ccc(N2C(=O)C3C4C=CC(CO)(O4)C3C2=O)cc1 (stereo not given),101% (inactive)
5,COc1ccc(/C=C/C(=O)c2ccc(Cl)cc2)c(OC)c1,90.2% (inactive)
6,O=C(CN1C(=O)c2cccc3cccc(c23)C1=O)N1CCCCCC1,100% (inactive)
7,COC(=O)c1ccc(CS(=O)(=O)c2ccc(F)cc2)o1,102% (inactive)
8,O=C(c1cccc(COCC(F)(F)C(F)F)c1)N1CCN(c2ccccc2)CC1,102% (inactive)
9,COc1ccccc1N=Cc1nc(-c2ccccc2)oc1OC(C)=O,70.7% (inactive)
10,CNC(=O)c1c(O)c2cccc3c2n(c1=O)CC3,100% (inactive)
11,O=[N+]([O-])c1cc(S(=O)(=O)C(F)(F)F)ccc1Sc1nc2ccccc2s1,88.1% (inactive)
12,CN(C)c1ccc(/C=C/c2cc[n+](C)cc2)cc1,109% (inactive)
13,O=c1oc(/C=C/c2ccc([N+](=O)[O-])s2)nc2ccccc12,107% (inactive)
14,Cc1ccc(Sc2ncnc3onc(C)c23)cc1,99% (inactive)
15,COc1ccc(C(=O)c2no[n+]([O-])c2C(=O)c2ccc(OC)cc2)cc1,92.9% (inactive)
16,CCN(CC)CCCN(Cc1cc2cc3c(cc2[nH]c1=O)OCO3)C(=S)Nc1ccccc1,133% (inactive)
17,COc1ccc(-c2cc(C(F)(F)F)nc(N3CCOCC3)n2)cc1OC,99.5% (inactive)
18,O=c1/c(=C/c2cccc3ccccc23)sc2ncnn12,91.2% (inactive)
19,Cc1ccccc1NC(=O)c1ccccc1O,93.8% (inactive)
20,COc1ccccc1-c1noc(-c2cc(OC)c(OC)c(OC)c2)n1,99.2% (inactive)
